Results taken from PubChem BioAssay (NCATS).
“And” between values parts separate entries of the source, which are not always exact repeats. Identical values can stand only once. Results filed as inconclusive are left out. Entries that show only a call come without a potency. Values without a mark were called inactive. The source made the active and inactive calls. Calls follow the shape of the dose curve; as a rule, active = well fitted curve in the direction sought with a large enough effect; inconclusive = small, poorly fitted or top-dose-only effect, or another doubt; inactive = no such curve, though single readings can be large; an effect the other way counts as inactive or inconclusive.

Key:
[1] = Viability qHTS for spleen associated tyrosine kinase inhibitor (SYKi) naive MV4-11 cells (AID 1963823); also: nearly all actives have a fitted effect of over 40% in size; also: potency is read from the fitted curve at half-maximal effect
Summary of the method: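 SYK inhibitor-naive MV4-11 cells, 500 per well, exposed to compounds for 72 hr at 37 C, 5% CO2. Viability read as CellTiter-Glo luminescence after 10 min at room temperature.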

[2] = Viability qHTS for spleen associated tyrosine kinase inhibitor (SYKi) drug resistant MV4-11 cells (AID 1963824); also: nearly all actives have a fitted effect of over 35% in size; also: potency is read from the fitted curve at half-maximal effect
Summary of the method: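 SYK-inhibitor-resistant MV4-11 AML cells were seeded at 500 per well onto compound and cultured 72 hours (37 °C, 5% CO2). CellTiter-Glo was then added, and after 10 min at room temperature, luminescence gave viability.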

[3] = Quantitative highthroughput screen to assess conditional lethalithy of NOMO1 cells grown in RPMI1640 with untreated serum (RPMI+s) (AID 1963876); also: nearly all actives have a fitted effect of over 35% in size; also: potency is read from the fitted curve at half-maximal effect
Summary of the method: (§1)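 Each medium arm—HPLM with 10% dialyzed FBS, or RPMI1640 with 5 mM glucose and 10% untreated or dialyzed FBS—was screened against an 11-point, 3-fold compound titration for 48 h at 37 °C, with CellTiter-Glo luminescence as endpoint.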

[4] = Quantitative highthroughput screen to assess conditional lethalithy of NOMO1 cells grown in RPMI1640 with dialyzed fetal bovine serum (RPMI+ds) (AID 1963877); also: nearly all actives have a fitted effect of over 30% in size; also: potency is read from the fitted curve at half-maximal effect; as to Viability: series mostly up to about 46 µM
Summary of the method: as §1

[5] = Quantitative highthroughput screen to assess conditional lethalithy of NOMO1 cells grown in Human Plasma-Like Medium with dialyzed fetal bovine serum (HPLM+ds) (AID 1963878); also: nearly all actives have a fitted effect of over 35% in size; also: potency is read from the fitted curve at half-maximal effect
Summary of the method: as §1

[6] = Quantitative highthroughput screen to assess conditional lethalithy of SEM cells grown in Human Plasma-Like Medium with dialyzed fetal bovine serum (HPLM+ds) (AID 1963882); also: series mostly up to about 46 µM; nearly all actives have a fitted effect of over 35% in size
Summary of the method: as §1

[7] = Quantitative highthroughput screen to assess conditional lethalithy of SEM cells grown in RPMI1640 with unreated serum (RPMI+s) (AID 1963883); also: nearly all actives have a fitted effect of over 35% in size
Summary of the method: as §1

[8] = Quantitative highthroughput screen to assess conditional lethalithy of SEM cells grown in RPMI1640 with dialyzed fetal bovine serum (RPMI+ds) (AID 1963884)
Summary of the method: as §1

[9] = Quantitative highthroughput screen to assess conditional lethalithy of P12 Ichikawa cells grown in RPMI1640 with dialyzed fetal bovine serum (RPMI+ds) (AID 1963880); conditions: Potency: P12-Ichikawa viability; also: nearly all actives have a fitted effect of over 35% in size; also: potency is read from the fitted curve at half-maximal effect
Summary of the method: as §1

[10] = Quantitative highthroughput screen to assess conditional lethalithy of P12 Ichikawa cells grown in RPMI1640 with untreated serum (RPMI+s) (AID 1963881); conditions: Potency: viability
Summary of the method: as §1

[11] = Cellular viability qHTS for adrenocortical cancer (ACC) cell line SW-13 (AID 1963989); conditions: SW-13 ACC cells viability, CellTiter-Glo, 48 h; activity (max response): hits give low values; also: nearly all actives have a fitted effect of over 65% in size; also: potency is read from the fitted curve at half-maximal effect;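 as to activity (max response): cells grown in serum-free medium with ITS supplement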
Summary of the method: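 Luminescent ATP read-out (CellTiter-Glo, 20 min at room temperature) measured metabolically competent SW-13 cells after 48 h compound treatment. Final concentrations spanned up to 46 uM; bortezomib served as positive control.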

[12] = Cellular viability qHTS for adrenocortical cancer (ACC) cell line NCI-H295R (AID 1963990); also: nearly all actives have a fitted effect of over 60% in size; also: potency is read from the fitted curve at half-maximal effect
Summary of the method: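 IC50 and maximal efficacy derive from four-parameter logistic modelling of titration curves, with reads scaled between DMSO-only wells (0%) and doxorubicin hydrochloride (100% inhibition). Compounds spanned up to 46 uM over 48 h.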

SMILES | Potency [1] | Potency [2] | Potency [3] | Potency [4] | Potency [5] | Potency [6] | Potency [7] | Potency [8] | Potency [9] | Potency [10] | activity (max response) [11] [%] | Potency [12] | Potency [11]
Cc1ccccc1-n1c(Cn2nc(-c3cccc(O)c3)c3c(N)ncnc32)nc2cccc(C)c2c1=O | 6.61 µM (active) | 11.6 µM (active) | 1.18 µM (active) | 2.35 µM (active) | 1.66 µM (active) | inactive | inactive | inactive | – | – | – | – | –
O=C(O)c1cc(=O)[nH]c(=O)[nH]1 | inactive | inactive | inactive | inactive | inactive | inactive | inactive | inactive | inactive | inactive | -4.98 | inactive | –
COc1cc(Nc2ncc(F)c(Nc3ccc4c(n3)N(COP(=O)(O)O)C(=O)C(C)(C)O4)n2)cc(OC)c1OC | 92 nM (active) and 259 nM (active) and 83.3 nM (active) | 130 nM (active) and 461 nM (active) and 148 nM (active) | inactive | inactive | inactive | – | – | – | inactive | – | – | 15.8 µM (active) | 14.1 µM (active)
O=C(O)Cc1cccc(OCCCN(Cc2cccc(C(F)(F)F)c2Cl)CC(c2ccccc2)c2ccccc2)c1 | 20.9 µM (active) | 16.6 µM (active) | inactive | inactive | inactive | inactive | inactive | inactive | inactive | inactive | – | 22.4 µM (active) | –
Fc1ccc(CNc2ncnc3ccc(F)cc23)cc1 | 2.06 µM (active) | 1.84 µM (active) | inactive | inactive | inactive | inactive | inactive | inactive | 11.8 µM (active) | – | – | – | –
O=C(O)CCCCCC(=O)NN=C1CCCC1 | inactive | inactive | inactive | inactive | inactive | inactive | inactive | inactive | inactive | – | 2.29 | inactive | –
